Most compounds without a hit are left out; they make up all but 12% or so of the library.
JMJD2A Tudor inh: inhibitors of human JMJD2A Tudor domain; O75164; AlphaScreen JMJD2A-Tudor / H3K4me3 peptide binding; Potency, µM (series often up to 114 µM), for inactives: at the highest dose activity change, negative = inhibition, usual class: inhibitors; 390,000 tested, 4.4% active; note: potency is the fitted concentration of half-maximal effect; % is set by controls: 0 for no effect and ±100 for the full control effect; nearly all actives have a fitted effect of over 50% in size
BAZ2B inh: BAZ2B (human) inhibition | AlphaScreen BAZ2B-H3K14Ac peptide displacement | Q9UIF8 | Potency, µM (top dose mostly 114 µM), for the others: at the top dose activity change, negative = inhibition, actives largely listed as inhibitors | AID 504333 | 360,000 tested, 4.4% active; note: potency is the fitted concentration of half-maximal effect; % is set by controls: 0 for no effect and ±100 for the full control effect; nearly all actives have a fitted effect of over 60% in size
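BAZ2B (50 nM) with biotin-H3(5-23)K14Ac peptide (50 nM) in PBS pH 7.4, 0.01% Tween-20, preformed 30 min, then compound 30 min at room temperature; top concentration 110uM. AlphaScreen streptavidin donor/nickel chelate acceptor beads (10 ug/mL final), 20 min dark, signal read.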
G9a inh: inhibitors of human histone lysine methyltransferase G9a; Q96KQ7; G9a H3K9 monomethylation, AlphaScreen, 2 h; Potency, µM (top dose mostly 102 µM), inactives show at the top dose activity, negative = inhibition, usual class: inhibitors; 350,000 tested, 8.8% active; AID 504332; note: potency is the fitted concentration of half-maximal effect; % is set by controls: 0 for no effect and ±100 for the full control effect; nearly all actives have a fitted effect of over 75% in size
Target sequence (Q96KQ7 913-1193 limits assumed): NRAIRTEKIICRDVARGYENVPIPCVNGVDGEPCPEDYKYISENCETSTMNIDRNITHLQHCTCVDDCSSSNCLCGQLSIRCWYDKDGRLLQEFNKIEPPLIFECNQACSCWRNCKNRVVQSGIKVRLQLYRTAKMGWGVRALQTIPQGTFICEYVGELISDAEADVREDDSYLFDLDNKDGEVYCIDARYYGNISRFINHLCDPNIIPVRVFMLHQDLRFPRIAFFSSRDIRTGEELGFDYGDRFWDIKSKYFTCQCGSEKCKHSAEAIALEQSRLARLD
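Chemiluminescent proximity detection of H3K9 monomethylation, read after 10 min bead incubation in the dark. Reaction: 20 nM G9a, 500 nM biotin-H3K9 peptide, 20 uM SAM cofactor, 2 h, room temperature, following 15 min enzyme-compound preincubation.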
HP1b chromo inh: inhibitors of HP1-beta chromodomain binding to methylated histone tails | P83916 | AlphaScreen HP1-beta / biotin-H3K9me3 peptide binding | Potency, µM (highest dose often 114 µM), without a hit: top-dose activity change, negative = inhibition, usual class: inhibitors | 390,000 tested, 0.56% active; note: potency is the fitted concentration of half-maximal effect; nearly all actives have a fitted effect of over 70% in size
Target sequence (P83916 whole entry, looked up): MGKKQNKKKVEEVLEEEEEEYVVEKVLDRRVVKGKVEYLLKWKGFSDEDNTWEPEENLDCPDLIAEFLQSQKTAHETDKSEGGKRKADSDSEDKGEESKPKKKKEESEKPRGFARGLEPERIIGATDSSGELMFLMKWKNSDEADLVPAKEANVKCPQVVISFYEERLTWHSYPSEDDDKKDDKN
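Compound inhibition of the preformed complex between 50 nM HP1-beta and 50 nM biotinylated H3K9me3 peptide was read by AlphaScreen. Buffer was PBS pH 7.4 with 0.01% Tween-20. Incubations ran 30 min at room temperature, with 10 ug/mL donor/acceptor beads.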
PI5P4Ka inh: PI5P4K alpha (human) kinase inhibition | P48426 | PI5P4Kalpha enzyme, ADP-Glo luminescence, 60 min; stronger effect = lower value | max response, % | 330,000 tested, 1.2% active; active = max response of -50% or lower; inconclusive = between -30% and -50%; inactive = -30% or higher; note: value at the top dose of about 77 µM; % is set by controls: 0 for no effect and ±100 for the full control effect
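Compounds were pin-transferred onto PI5P4Kalpha and substrate in HEPES pH 7.4 buffer with EGTA, CHAPS and 5% DMSO. ATP (5 microM final) started the reaction, which ran 60 minutes at room temperature before ADP-Glo detection.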
PLK1 PBD block: blocks phosphopeptide binding to human PLK1 polo-box domain | AID 720504 | Potency, µM, for the others: max response, negative = inhibition, actives largely listed as inhibitors | Plk1 PBD binding of FITC phosphopeptide, fluorescence polarization | P53350 | 360,000 tested, 2.8% active; note: potency is the fitted concentration of half-maximal effect; series mostly up to about 57 µM; % is set by controls: 0 for no effect and ±100 for the full control effect; nearly all actives have a fitted effect of over 65% in size
* = called active by the depositor; ? = inconclusive; / = not tested or not shown; [ ] = another dose, or the depositor's remark. Unless noted, calls come from the whole dose curve; as a rule, active = well fitted curve in the direction sought with a large enough effect; inconclusive = small, poorly fitted or top-dose-only effect, or another doubt; inactive = no such curve, though single readings can be large; an effect the other way counts as inactive or inconclusive.

SMILES | JMJD2A Tudor inh | BAZ2B inh | G9a inh | HP1b chromo inh | PI5P4Ka inh | PLK1 PBD block
CCN1CCN(c2ccc([N+](=O)[O-])c(Sc3nc4ccccc4[nH]3)c2)CC1 | -34% | -27% | 32µM* | ? | -5 | -13%
COc1ccccc1CNc1nc(-c2ccoc2)nc2ccccc12 | / | / | 3%[0.501 µM] | / | / | /
COCCSc1ccccc1C(=O)NCc1ccc2c(c1)OCO2 | -29% | 0% | ? | 32% | -1 | -9%
Cc1cc(OCC(C)C)ccc1/C(O)=C1/C(=O)C(=O)N(Cc2cccnc2)C1c1ccncc1 (stereo unspecified) | ? | -37% | ? | 27% | -5 | -5%
CC(=O)N1N=C2c3ccccc3CCC2C1c1cccs1 (stereo unspecified) | -13% | -5% | / | 30% | 4 | -5%
COc1ccc(-c2c(C#N)c(SCC(=O)Nc3ccc(C)c(C)c3)nc(C)c2C(=O)Nc2ccccc2)cc1OC | -19% | 1% | 2%[59 µM] | 8% | / | /
COc1ccc(C(CNC(=O)COc2cc(C)cc(C)c2)N2CCOCC2)cc1 (stereo unspecified) | -24% | -38% | -7%[59 µM] | 25% | / | /
O=C(O)COc1ccccc1/C=N/NC(=O)CSc1nc2ccccc2c(=O)n1-c1ccc(Cl)cc1 | ? | 56µM* | ? | 15% | -12 | -17%
COc1ccccc1CNC(=O)CSc1ccc(-c2ccccn2)nn1 | 32µM* | 8.9µM* | 8% | 23% | -2 | -6%
COc1ccc(OCc2ccc(-c3nc(C#N)c(NCc4cccnc4)o3)o2)cc1 | 32µM* | 18µM* | 13µM* | -14% | / | /
CCC1Oc2ccc(C)cc2N(CC(=O)N2CCN(c3ccccc3OC)CC2)C1=O (stereo unspecified) | -25% | 2% | -2%[59 µM] | 3% | / | /
CCOC(=O)c1cccc(C2=CC(=O)C[C@H](c3ccc(OC)cc3)C2)c1 | 0% | 3% | 19%[2.33 µM] | 39% | -2 | 4%
O=S1(=O)[C@H]2C[C@@H]3C=C[C@@]2(CN1Cc1ccc(F)cc1)O3 | ? | -16% | 7% | 13% | -3 | 24µM*
CCOC(=O)N1CCC(NC(=O)c2sc3nc4n(c(=O)c3c2C)CCCC4)CC1 | -9% | -5% | 24%[12.7 µM] | 34% | -2 | -1%
Cc1ccc(N=C2NC(=O)CS2)cc1 | -19%[57.1 µM] | -2% | 0%[12.7 µM] | 60% | -1 | -13%
COc1cc2c(cc1OC)C(c1ccc(N(C)C)cc1)CC(=O)N2 (stereo unspecified) | ? | ? | ? | -16% | -5 | -1%
COc1ccc2o/c(=N\O)c(C(=O)Nc3ccccc3OC)cc2c1 | -25% | -24% | 1.6µM* | 5% | 0 | 0%
Cc1nc(N2CCN(Cc3ccc4c(c3)OCO4)CC2)nc2c1C(=O)CC(c1ccco1)C2 (stereo unspecified) | ? | ? | 40µM* | -9% | / | -3%
COc1ccc(CC(=O)NCc2cn3ccsc3n2)cc1 | -26% | -3% | -19% | 39% | 1 | -14%
CN(C)c1ccc(/C=N/NC(=O)Cn2nnc3ccccc32)cc1 | -12% | -27% | 14µM* | -1% | -17 | 2%
CCOc1ccc(S(=O)(=O)NC(Cc2cnc[nH]2)C(=O)O)cc1 (stereo unspecified) | 16µM* | -14% | 50µM* | -5% | 8 | -12%
C/C(=N/NS(=O)(=O)c1ccc(C)cc1C)c1ccc2c(c1)OCO2 | -23% | -15% | / | 27% | 0 | -15%
COc1cccc(N2CC(NC(=O)c3cccs3)CC2=O)c1 (stereo unspecified) | 3% | -23% | 2%[59 µM] | -9% | / | /
COc1ccc(C(=O)Nc2cc3c(cc2C(=O)c2ccccc2Cl)OCCO3)cc1 | -7% | -18% | 1%[59 µM] | 38% | / | /
Cc1ccc(S(=O)(=O)Cc2ccc(C(=O)N3CCN(c4cc(C)ccc4C)CC3)o2)cc1 | ? | 56µM* | -30% | 0% | / | ?
SMILES | JMJD2A Tudor inh | BAZ2B inh | G9a inh | HP1b chromo inh | PI5P4Ka inh | PLK1 PBD block
CCOCCCn1c(=S)[nH]c2cc(C(=O)NCCOC)ccc2c1=O | 40µM* | ? | ? | 43% | / | -2%
Cc1c(C(=O)Oc2cc(N)n(S(C)(=O)=O)n2)cccc1[N+](=O)[O-] | -22% | ? | 16µM* | 8% | -18 | 12µM*
CC(C)C1C(=O)N(Cc2cn(Cc3ccco3)nn2)CCS(=O)(=O)N1Cc1ccc(-c2ccc(Cl)c(Cl)c2)cc1 (stereo unspecified) | / | / | / | / | -6 | -8%
Cc1ccc(NC(=O)N2CCC(CN3CCCCCC3)CC2)c(Cl)c1 | -26% | -15% | ? | 19% | / | /
COc1ccccc1NC(=O)CSc1nnnn1-c1ccccc1F | -9% | 8% | -7%[0.501 µM] | -9% | -6 | 27µM*
Cc1[nH][nH]c(=O)c1C(c1ccc(-c2cccc(Cl)c2)o1)c1c(C)[nH][nH]c1=O | 45µM* | 40µM* | / | ? | -15 | 12µM*
Cc1ncc2c(n1)-c1cc(F)ccc1SC2 | 6% | 20% | 31% | 43% | -1 | -3%
O=[N+]([O-])c1cc(S(=O)(=O)Nc2ccccc2)ccc1N1CCN(c2ccc(O)cc2)CC1 | 13µM* | 28µM* | 5µM* | -83% | 3 | 5%
CN1C(=O)C(=O)/C(=C(/O)c2ccc(Br)cc2)C1c1ccc(Cl)cc1 (stereo unspecified) | -15% | -16% | -2%[0.501 µM] | 37% | -1 | -15%
CCCCN(CC)CCNC(=O)Cn1cnc2sc(C)c(S(=O)(=O)N3CCN(c4ccccc4OC)CC3)c2c1=O | -22% | -3% | -5%[59 µM] | 8% | / | /
O=C(Nc1nnc(-c2ccco2)s1)C1CCCCC1 | -28% | 50µM* | 14%[59 µM] | 58% | -1 | -5%
O=c1cc(-c2ccccc2)cc(-c2ccccc2)n1O | 50µM* | 35µM* | 15%[12.7 µM] | 7% | 6 | -9%
O=C(CSc1nnnn1-c1ccccc1)Nc1ccc(N2CCOCC2)cc1 | -8% | -16% | ? | -12% | -4 | -6%
COc1cccc(C(=O)NCCSCc2c(F)cccc2Cl)c1 | ? | 6% | -3%[0.501 µM] | 4% | 2 | 21µM*
CCCNC1=C(N(C(C)=O)c2cccc(F)c2)C(=O)c2ccccc2C1=O | -25% | -43% | 4%[59 µM] | -15% | 8 | -2%
Cc1c(C(=O)NCCc2ccc(S(N)(=O)=O)cc2)sc2nc3n(c(=O)c12)CCCC3 | -25% | -10% | -10%[59 µM] | 11% | / | /

Compound activity deposited in PubChem by National Center for Advancing Translational Sciences (NCATS).
